High-throughput results from PubChem.
CtBP-E1A inh: qHTS Assay for Inhibitors of the CtBP/E1A Interaction; AID 651724, 2012; CtBP / adenovirus E1A interaction (AlphaScreen); 340,000 compounds, 0.49% hits; AlphaScreen GST-E1A/His-CtBP binding, 1536-well; active compounds read low; activity change, % (concentration not given with the values); in the data active = activity change below about -65%; inconclusive = mostly about -30% to -63%
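Homogeneous bead-based format: GST-tagged E1A captured on glutathione donor beads, His-tagged CtBP on nickel acceptor beads; compounds precede bead addition by 2 h at 37 °C.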
DT40 TDP1 no CPT: qHTS for Inhibitors of human tyrosyl-DNA phosphodiesterase 1 (TDP1): qHTS in cells in absence of CPT; DT40 Tdp1-/- hTDP1 cells, no CPT, ATP luminescence, 48 h; Potency, µM (series often up to 46.2 µM), without a hit: at the highest dose activity change, negative = growth inhibition, most hits filed as inhibitors; 420,000 compounds, 15% hits; AID 686978, 2013; also: potency is read from the fitted curve at half-maximal effect; nearly all actives have a fitted effect of over 55% in size
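Growth kinetics read by CellTiter-Glo luminescence after ≥48 hr at 37 °C. Cells: DT40 Tdp1-/- stably carrying human TDP1, 400 per well, compound exposure in the absence of CPT (DMSO vehicle).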
Six1-Eya2 inh: qHTS Assay for Inhibitors of the Six1/Eya2 Interaction | Homeobox protein SIX1 (Homo sapiens) + Protein phosphatase EYA2 (Homo sapiens), … | AlphaScreen GST-Six1/His-Eya2 binding, biochemical; active compounds read low | activity change, % (test concentration not listed) | 360,000 compounds, 0.56% hits; in the data active = activity change below about -65%; inconclusive = mostly about -30% to -63%
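GST-Six1 + His-Eya2 (5X stock: 250/500 nM); Tris pH 8.0, 300 mM NaCl, 0.05% BSA, 0.02% Tween 20; GSH donor/Ni acceptor beads; 1 h 37 °C dark; AlphaScreen readout.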
TDP1 cell CPT: qHTS for Inhibitors of human tyrosyl-DNA phosphodiesterase 1 (TDP1): qHTS in cells in presence of CPT. 420,000 compounds, 12% hits. Potency, µM (doses to about 46.2 µM), without a hit: at the highest dose activity change, negative = growth inhibition, usual class: inhibitors. chicken DT40 Tdp1-/-;hTDP1 cells + 20 nM CPT, ATP luminescence, 48 h; also: potency is read from the fitted curve at half-maximal effect; nearly all actives have a fitted effect of over 55% in size
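Chicken DT40 Tdp1-/- cells stably complemented with human TDP1 were seeded at 400 cells/well in medium containing 20 nM camptothecin, exposed to pin-transferred compounds, and grown at 37 °C for at least 48 hr. Viability was read as ATP luminescence.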
TDP1 block: qHTS Assay for Inhibitors of Tyrosyl-DNA Phosphodiesterase (TDP1) | Potency, µM (top dose mostly 130 µM), without a hit: at the highest dose activity change, negative = inhibition, actives largely listed as inhibitors | 350,000 compounds, 0.28% hits | Tyrosyl-DNA phosphodiesterase 1 (Homo sapiens), Q9NUW8 | recombinant TDP1, AlphaScreen DNA substrate cleavage; also: potency is read from the fitted curve at half-maximal effect; nearly all actives have a fitted effect of over 40% in size
Target sequence (Q9NUW8 whole entry, looked up): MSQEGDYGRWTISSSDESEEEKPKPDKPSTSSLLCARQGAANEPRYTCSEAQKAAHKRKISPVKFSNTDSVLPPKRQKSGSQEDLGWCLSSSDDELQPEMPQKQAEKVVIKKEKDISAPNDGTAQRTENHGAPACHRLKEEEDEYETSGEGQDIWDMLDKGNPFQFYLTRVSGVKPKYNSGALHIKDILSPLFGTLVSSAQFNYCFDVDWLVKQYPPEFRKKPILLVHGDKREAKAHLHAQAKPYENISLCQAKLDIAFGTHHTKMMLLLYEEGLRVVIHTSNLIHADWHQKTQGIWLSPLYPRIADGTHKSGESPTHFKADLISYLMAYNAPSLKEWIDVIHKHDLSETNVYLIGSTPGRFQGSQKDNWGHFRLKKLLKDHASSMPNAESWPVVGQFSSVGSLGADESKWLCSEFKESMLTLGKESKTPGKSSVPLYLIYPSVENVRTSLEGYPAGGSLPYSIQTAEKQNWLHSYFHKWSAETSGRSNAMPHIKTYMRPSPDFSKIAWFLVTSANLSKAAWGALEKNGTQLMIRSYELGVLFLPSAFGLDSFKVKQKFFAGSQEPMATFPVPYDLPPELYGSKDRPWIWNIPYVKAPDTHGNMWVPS
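Signal: AlphaScreen proximity between streptavidin donor and anti-FITC acceptor beads on intact substrate. Reaction: Tdp1 1 nM, substrate 15 nM final, 5 min RT after 15 min compound preincubation.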
IL-1B inflam inh: qHTS for Inhibitors of Inflammasome Signaling: IL-1-beta AlphaLISA Primary Screen. THP-1 LPS/ATP IL-1B secretion, AlphaLISA, 16 h; active compounds read low. activity change, % at 57.5 µM. 360,000 compounds, 4.7% hits. AID 743279, 2014; in the data active = activity change below about -50%; inconclusive = mostly about -30% to -49%
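Secreted IL-1B measured by AlphaLISA bead assay after 16 h compound exposure of THP-1 cells; compounds (final up to 57.5 uM) added 1 h before LPS (250 ng/mL) and ATP (1.25 mM) stimulation; lower signal means less secretion.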
* marks the source's active call; other numbers are inactive results; [ ] = remark or other dose. Rows were chosen to be rich in hits. Some 18% of all compounds tested hit in one or more screens of this group. Unless noted, calls follow the shape of the dose curve; as a rule, active = well fitted curve in the direction sought with a large enough effect; inconclusive = small, poorly fitted or top-dose-only effect, or another doubt; inactive = no such curve, though single readings can be large; an effect the other way counts as inactive or inconclusive. % is scaled to controls: 0 for no effect and ±100 for the full control effect.

What do the screens show for `O=C(CN1CCN(C(=O)CCC(=O)N2CCC(c3ccccc3)=N2)CC1)Nc1ccc(F)cc1`?
CtBP-E1A inh: 0.0; DT40 TDP1 no CPT: 23.1µM*; Six1-Eya2 inh: -16.2; TDP1 cell CPT: inconclusive; TDP1 block: 4.6%; IL-1B inflam inh: -9.3

How did Fc1ccc(-c2noc3ncnc(N4CCN(c5ccccc5)CC4)c23)cc1 do in these assays?
DT40 TDP1 no CPT: inconclusive; TDP1 cell CPT: inconclusive; TDP1 block: 0.0%

Results for CSc1cccc(NS(=O)(=O)c2ccc3c(c2)oc(=O)n3C)c1 ?
CtBP-E1A inh: -1.4; DT40 TDP1 no CPT: inconclusive; Six1-Eya2 inh: 0.6; TDP1 cell CPT: 23.1µM*; TDP1 block: 2.0%; IL-1B inflam inh: 11.4

How did NC1=NC(=O)/C(=C\c2ccc(-c3ccc(Cl)cc3)o2)S1 do in these assays?
CtBP-E1A inh: -21.8; DT40 TDP1 no CPT: 18.4µM*; Six1-Eya2 inh: -16.8; TDP1 cell CPT: inconclusive; IL-1B inflam inh: 55.4

What do the screens show for `COc1ccccc1N1CCN(S(=O)(=O)CCNC(=O)COc2ccccc2)CC1`?
CtBP-E1A inh: -1.9; DT40 TDP1 no CPT: inconclusive; Six1-Eya2 inh: -4.4; TDP1 cell CPT: inconclusive; IL-1B inflam inh: -17.8

How did O=C(NC1CCCCC1)c1ccc2c(c1)OCCO2 do in these assays?
CtBP-E1A inh: 1.2; DT40 TDP1 no CPT: -15.6%; Six1-Eya2 inh: 7.3; TDP1 cell CPT: inconclusive; TDP1 block: 11.6%; IL-1B inflam inh: -2.3

What do the screens show for `CC1(C)CC(/C=C/c2ccccc2)=Nc2ccccc2N1`?
CtBP-E1A inh: inconclusive; DT40 TDP1 no CPT: 20.6µM*; Six1-Eya2 inh: inconclusive; TDP1 cell CPT: 18.4µM*; TDP1 block: 9.4%; IL-1B inflam inh: -62.4*

How did O=C(C[C@@H]1CC[C@@H]2[C@H](COC[C@@H](O)CN2Cc2cc(F)ccc2F)O1)NCc1ccc(F)cc1 do in these assays?
CtBP-E1A inh: -3.4; DT40 TDP1 no CPT: inconclusive; Six1-Eya2 inh: 0.0; TDP1 cell CPT: inconclusive; IL-1B inflam inh: -4.8

Results for Cc1ccc(OCc2cc(C(=O)NC(C)Cc3cnccn3)no2)cc1C (configuration not stated) ?
CtBP-E1A inh: 5.8; DT40 TDP1 no CPT: inconclusive; Six1-Eya2 inh: 2.7; TDP1 cell CPT: inconclusive; TDP1 block: 3.5%[56.1 µM]; IL-1B inflam inh: 6.7

What do the screens show for `C#CCn1c2ccccc2c(=O)n1C(C)C`?
CtBP-E1A inh: 16.5; DT40 TDP1 no CPT: -22.9%; Six1-Eya2 inh: -4.1; TDP1 cell CPT: inconclusive; IL-1B inflam inh: -12.2

Results for O=C(Cc1ccccc1)NC(Nc1cccc2ccccc12)C(Cl)(Cl)Cl (configuration not stated) ?
CtBP-E1A inh: 13.8; DT40 TDP1 no CPT: 25.9µM*; Six1-Eya2 inh: 9.2; TDP1 cell CPT: inconclusive; TDP1 block: -2.0%; IL-1B inflam inh: 30.1

What do the screens show for `Cc1ccc(-c2csc3nnc(SCC(=O)Nc4nsc(-c5ccccc5)n4)n23)cc1`?
CtBP-E1A inh: -5.5; DT40 TDP1 no CPT: 23.1µM*; Six1-Eya2 inh: -3.0; TDP1 cell CPT: 20.6µM*; TDP1 block: 1.0%; IL-1B inflam inh: -23.5

How did O=C(Nc1ccc(F)c(Cl)c1)c1ccc2c(=O)n3c(nc2c1)CCCCC3 do in these assays?
CtBP-E1A inh: -3.2; DT40 TDP1 no CPT: 20.6µM*; Six1-Eya2 inh: -2.6; TDP1 cell CPT: 16.4µM*; TDP1 block: 1.0%; IL-1B inflam inh: -10.1

What do the screens show for `C/C=C1\COC(C(=O)NCc2ccncc2)(C(F)(F)F)C=C1C=C1CCCCC1` (configuration not stated)?
CtBP-E1A inh: 0.0; DT40 TDP1 no CPT: inconclusive; Six1-Eya2 inh: 2.8; TDP1 cell CPT: inconclusive; TDP1 block: 14.4%; IL-1B inflam inh: 94.9

What do the screens show for `Cc1cccc(C(=O)N2CCN(c3ccc([N+](=O)[O-])c(NCc4ccco4)c3)CC2)c1`?
CtBP-E1A inh: -24.8; DT40 TDP1 no CPT: 20.6µM*; Six1-Eya2 inh: -28.0; TDP1 cell CPT: inconclusive; TDP1 block: 9.6%; IL-1B inflam inh: -7.6

How did CCOC(=O)c1c(N)n(-c2ccc(OCC)cc2)c2nc3ccccc3nc12 do in these assays?
TDP1 block: 0.0%

How did O=C1Cc2c(-c3ccccc3)cc(-c3cccc(Cl)c3)nc2-c2ccccc2N1 do in these assays?
CtBP-E1A inh: -9.8; DT40 TDP1 no CPT: inconclusive; Six1-Eya2 inh: 8.8; TDP1 cell CPT: 20.6µM*; IL-1B inflam inh: 0.0

How did COc1cccc(-c2cc(C(=O)NCC3CCCO3)c3cc(C)cc(C)c3n2)c1 (configuration not stated) do in these assays?
CtBP-E1A inh: 8.8; DT40 TDP1 no CPT: 25.9µM*; Six1-Eya2 inh: 4.1; TDP1 cell CPT: 23.1µM*; TDP1 block: 3.5%; IL-1B inflam inh: -9.2

How did CN(C(=O)c1coc(=O)c2ccccc12)c1ccccc1Cl do in these assays?
CtBP-E1A inh: -2.0; DT40 TDP1 no CPT: inconclusive; Six1-Eya2 inh: 4.8; TDP1 cell CPT: inconclusive; TDP1 block: -1.2%; IL-1B inflam inh: 15.1

What do the screens show for `CCCNC(=O)c1ccc2c(c1)S(=O)(=O)c1ccccc1C2=O`?
CtBP-E1A inh: -18.1; DT40 TDP1 no CPT: -6.4%; Six1-Eya2 inh: -8.7; TDP1 cell CPT: -16.0%; TDP1 block: 2.4%; IL-1B inflam inh: -23.1

How did O=C(NCCn1cc(SCc2ccccc2F)c2ccccc21)c1cccs1 do in these assays?
DT40 TDP1 no CPT: 20.6µM*; TDP1 cell CPT: inconclusive; TDP1 block: 5.8%

How did Cc1ccccc1NNC(=O)C(=O)NNc1ccccc1C do in these assays?
DT40 TDP1 no CPT: -16.1%; Six1-Eya2 inh: -2.5; TDP1 cell CPT: -1.8%; IL-1B inflam inh: 26.6

What do the screens show for `CC(C)C(OC(=O)/C=C/c1ccc2c(c1)OCO2)C(=O)NC(N)=O` (configuration not stated)?
CtBP-E1A inh: 5.0; DT40 TDP1 no CPT: -13.5%; Six1-Eya2 inh: -1.0; TDP1 cell CPT: 17.3%; TDP1 block: 0.0%; IL-1B inflam inh: -1.0

What do the screens show for `O=C(Cn1c(=O)n(-c2cccc(Cl)c2)c(=O)n1CC(=O)N1CCCCC1)N1CCCCC1`?
CtBP-E1A inh: -6.1; DT40 TDP1 no CPT: -10.8%; Six1-Eya2 inh: -14.0; TDP1 cell CPT: -7.6%; TDP1 block: 2.3%; IL-1B inflam inh: 40.4
